PubChem BioAssay (Tox21)
Values joined by “and” are separate entries in the source; they are usually repeats but may differ in a detail not shown here. Equal entries are not always repeated. Results filed as inconclusive are left out. Entries that show only a call come without a potency. Some compounds were tested as several samples or in several runs, with calls that do not always agree. Active and inactive are the calls of the source. Unless noted, the call rests on the fitted dose curve.

Columns and labels:
[1] = Nuclear factor erythroid 2-related factor 2/antioxidant responsive element (Nrf2/ARE) small molecule agonists: qHTS cell viability counter screen in human keratinocytes (AID 1919968; active means well fitted curve in the direction sought with a large enough effect in the repeat runs; an effect the other way counts as inactive or inconclusive; further: nearly all actives have a fitted effect of over 55% in size; further: potency means the concentration at half of the fitted maximal effect)
Outline: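 Viability counter-screen: KeratinoSens reporter cells, DMSO-delivered compounds, 23 h at 37 C, CellTiter-Fluor fluorescence.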

[2] = biological target: KiSS-1 receptor (Homo sapiens) (UniProt Q969F8); experiment: Human kisspeptin (KISS1R) small molecule agonists, calcium flux assay in KISS1R-HEK293 cells (AID 1920064; active means well fitted curve in the direction sought with a large enough effect in the repeat runs; an effect the other way counts as inactive or inconclusive)
Chain of KiSS-1 receptor (Homo sapiens) (Q969F8 whole entry, looked up): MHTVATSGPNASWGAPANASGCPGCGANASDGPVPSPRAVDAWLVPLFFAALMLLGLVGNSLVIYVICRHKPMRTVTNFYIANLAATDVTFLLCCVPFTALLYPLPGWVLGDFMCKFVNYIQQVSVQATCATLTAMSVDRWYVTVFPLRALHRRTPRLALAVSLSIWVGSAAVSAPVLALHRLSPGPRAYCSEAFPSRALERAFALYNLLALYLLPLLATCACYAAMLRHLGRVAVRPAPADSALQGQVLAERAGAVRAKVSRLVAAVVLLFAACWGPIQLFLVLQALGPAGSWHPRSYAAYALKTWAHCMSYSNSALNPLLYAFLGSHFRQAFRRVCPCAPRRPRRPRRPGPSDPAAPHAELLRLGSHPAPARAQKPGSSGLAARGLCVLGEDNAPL
Outline: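 Intracellular calcium mobilization in KISS1R-HEK293 cells was recorded by fluorescence (Ex/Em 480/540) for 3 min following compound addition to cells pre-loaded 1 h with calcium dye.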

[3] = G protein-coupled receptor (GPCR) small molecule agonists, calcium flux assay: HEK293 wild type cell line counter screen (AID 1920065)
Outline: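 In this agonist-mode screen, ATP is the positive control and DMSO the vehicle. Cells grow 18 h before a 1 h dye incubation at 37 C; signal is taken at Ex/Em 480/540 over 3 min.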

[4] = p53 small molecule agonists, cell-based qHTS assay with human liver microsomes (AID 1963577);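 further: p53 response element beta-lactamase reporter cells with liver microsomes plus NADPH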
Outline: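 HLM-supplemented p53RE-bla reporter assay: 16 h compound exposure at 37 C, microsomes and NADPH each 0.5 mg/mL final, read by fluorescence intensity.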

[5] = p53 small molecule agonists, cell-based qHTS assay with human liver microsomes: qHTS cell viability counter screen (AID 1963579); further: nearly all actives have a fitted effect of over 45% in size
Outline: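 Viability of p53RE-bla cells is measured as CellTiter-Glo luminescence following a 16 h, 37 C incubation with compound, liver microsomes from human donors and NADPH.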

[6] = p53 small molecule agonists, cell-based qHTS assay with rat liver microsomes: qHTS cell viability counter screen (AID 1963580); further: nearly all actives have a fitted effect of over 45% in size; further: potency means the concentration at half of the fitted maximal effect
Outline: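 p53RE-bla HCT-116 cells were exposed 16 h at 37 C to compounds with rat liver microsomes (0.5 mg/mL) and NADPH (0.5 mg/mL). Viability was measured in the same wells as ATP content by CellTiter-Glo luminescence.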

[7] = p53 small molecule agonists, cell-based qHTS assay (AID 1963582; active means well fitted activation curve with a large enough effect in the signal ratio in the repeat runs, not every such curve was filed as active; the % refers to the signal ratio)
Outline: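 Agonist activity was scored from beta-lactamase FRET fluorescence in p53RE-bla cells treated 16 h at 37 C with compounds in DMSO, substrate incubation being 2 h at room temperature.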

[8] = biological target: 5-hydroxytryptamine receptor 2A (Homo sapiens) (UniProt P28223); experiment: 5-hydroxytryptamine receptor 2A (HTR2A) small molecule antagonists, cell-based qHTS assay (AID 1963586); further: nearly all actives have a fitted effect of over 45% in size
Chain of 5-hydroxytryptamine receptor 2A (Homo sapiens) (P28223 whole entry, looked up): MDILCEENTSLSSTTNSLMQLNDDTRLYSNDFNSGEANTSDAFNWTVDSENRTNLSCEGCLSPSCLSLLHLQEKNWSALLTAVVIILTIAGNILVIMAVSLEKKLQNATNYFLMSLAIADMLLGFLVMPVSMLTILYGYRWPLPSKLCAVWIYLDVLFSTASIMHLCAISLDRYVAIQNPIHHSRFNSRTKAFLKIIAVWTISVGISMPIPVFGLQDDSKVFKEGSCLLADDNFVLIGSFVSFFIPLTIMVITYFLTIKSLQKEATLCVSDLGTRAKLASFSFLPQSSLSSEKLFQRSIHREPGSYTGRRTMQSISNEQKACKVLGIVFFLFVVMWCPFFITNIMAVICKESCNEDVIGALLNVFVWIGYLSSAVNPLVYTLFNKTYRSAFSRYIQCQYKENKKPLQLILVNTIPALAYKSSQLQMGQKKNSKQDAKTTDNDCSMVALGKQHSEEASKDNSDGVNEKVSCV
Outline: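 Antagonist-mode intracellular calcium assay: DOI (4 nM) added after 5 min compound pre-incubation at room temperature to dye-loaded HTR2A-CHO cells. Fluorescence followed for 3 min, sampled every second.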

[9] = biological target: 5-hydroxytryptamine receptor 2A (Homo sapiens) (UniProt P28223); experiment: 5-hydroxytryptamine receptor 2A (HTR2A) small molecule agonists, cell-based qHTS assay (AID 1963587); further: nearly all actives have a fitted effect of over 30% in size
Outline: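 CHO cells stably expressing human HTR2A, plated 18 h, loaded with calcium dye 1 h at 37 C. Agonist mode: compounds added and intracellular calcium fluorescence recorded kinetically for 2 min at 1 sec intervals.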

[10] = biological target: Muscarinic acetylcholine receptor M1 (Homo sapiens) (UniProt P11229); experiment: Cholinergic receptor muscarinic 1 (CHRM1) small molecule antagonists, cell-based qHTS assay (AID 1963588); further: nearly all actives have a fitted effect of over 40% in size
Chain of Muscarinic acetylcholine receptor M1 (Homo sapiens) (P11229 whole entry, looked up): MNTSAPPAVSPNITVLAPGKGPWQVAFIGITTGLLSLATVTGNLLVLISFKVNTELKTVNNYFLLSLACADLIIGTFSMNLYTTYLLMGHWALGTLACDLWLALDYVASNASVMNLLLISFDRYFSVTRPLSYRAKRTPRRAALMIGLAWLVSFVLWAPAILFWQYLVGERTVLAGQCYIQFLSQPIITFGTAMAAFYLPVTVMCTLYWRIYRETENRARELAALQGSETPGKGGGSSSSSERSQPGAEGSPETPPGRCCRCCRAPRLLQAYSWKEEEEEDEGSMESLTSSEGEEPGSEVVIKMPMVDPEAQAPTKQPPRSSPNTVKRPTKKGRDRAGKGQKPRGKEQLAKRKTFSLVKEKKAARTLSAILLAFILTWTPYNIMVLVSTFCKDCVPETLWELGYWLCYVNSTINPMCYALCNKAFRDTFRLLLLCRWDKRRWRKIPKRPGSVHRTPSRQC
Outline: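 CHRM1-CHO calcium-flux assay, antagonist mode. Cells were seeded 18 h, dye-loaded 1 h at 37 C and given compound for 5 min at RT, then acetylcholine was added at 50nM. FDSS fluorescence was read 3 min; 15 concentrations, three runs.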

[11] = biological target: Muscarinic acetylcholine receptor M1 (Homo sapiens) (UniProt P11229); experiment: Cholinergic receptor muscarinic 1 (CHRM1) small molecule agonists, cell-based qHTS assay (AID 1963589); further: nearly all actives have a fitted effect of over 35% in size
Outline: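 Stable CHRM1-CHO cells (human receptor) were incubated 18 h, dye-loaded for 1 h at 37 C and exposed to test compounds for agonist activity, with calcium-dependent fluorescence followed kinetically.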

[12] = cAMP Responsive Elements (CRE) small molecule agonists, cell-based qHTS assay (AID 1963590)
Outline: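 FRET-based beta-lactamase readout (LiveBLAzer B/G, 2 h RT) quantified CRE activation in HEK 293T CRE-bla cells after 3 h treatment with DMSO-dissolved compounds.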

[13] = cAMP Responsive Elements (CRE) small molecule antagonists, cell-based qHTS assay (AID 1963591; active means well fitted inhibition curve with a large enough effect in the signal ratio in the repeat runs, not every such curve was filed as active; the % refers to the signal ratio)
Outline: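 qHTS in CRE-bla HEK 293T cells: compound in DMSO, then 0.25 uM NKH477 (final), 3 h at 37 °C/5% CO2; beta-lactamase FRET read-out after 2 h substrate incubation.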

[14] = biological target: Beta-2 adrenergic receptor (Homo sapiens) (UniProt P07550); experiment: Adrenergic beta2 receptor (ADRB2) small molecule antagonists, cell-based qHTS assay (AID 1963592); further: series mostly up to about 92 µM; nearly all actives have a fitted effect of over 50% in size
Chain of Beta-2 adrenergic receptor (Homo sapiens) (P07550 whole entry, looked up): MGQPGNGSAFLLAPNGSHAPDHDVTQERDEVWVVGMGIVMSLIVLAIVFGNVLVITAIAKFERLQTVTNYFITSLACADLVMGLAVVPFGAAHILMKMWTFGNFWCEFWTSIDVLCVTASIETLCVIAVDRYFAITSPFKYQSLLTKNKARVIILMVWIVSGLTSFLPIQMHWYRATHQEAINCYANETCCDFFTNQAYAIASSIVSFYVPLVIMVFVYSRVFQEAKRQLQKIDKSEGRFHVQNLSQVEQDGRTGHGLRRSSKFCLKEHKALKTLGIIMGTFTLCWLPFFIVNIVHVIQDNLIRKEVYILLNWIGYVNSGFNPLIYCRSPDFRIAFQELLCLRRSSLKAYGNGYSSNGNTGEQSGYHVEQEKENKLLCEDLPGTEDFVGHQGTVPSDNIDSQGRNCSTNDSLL
Outline: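 Cells (CHO, stable ADRB2 overexpression) incubated 18-20hr at 37C; compounds added from DMSO; agonist mix (1nM isoproterenol, 100uM IBMX, 25uM Ro-20-1724) added; 0.5hr RT; d2-cAMP and anti-cAMP-cryptate added; 1hr RT; 665/615 nm read.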

[15] = biological target: D(2) dopamine receptor (Homo sapiens) (UniProt P14416); experiment: Dopamine D2 receptor (DRD2) small molecule agonists, cell-based qHTS assay (AID 1963594); further: nearly all actives have a fitted effect of over 35% in size
Chain of D(2) dopamine receptor (Homo sapiens) (P14416 whole entry, looked up): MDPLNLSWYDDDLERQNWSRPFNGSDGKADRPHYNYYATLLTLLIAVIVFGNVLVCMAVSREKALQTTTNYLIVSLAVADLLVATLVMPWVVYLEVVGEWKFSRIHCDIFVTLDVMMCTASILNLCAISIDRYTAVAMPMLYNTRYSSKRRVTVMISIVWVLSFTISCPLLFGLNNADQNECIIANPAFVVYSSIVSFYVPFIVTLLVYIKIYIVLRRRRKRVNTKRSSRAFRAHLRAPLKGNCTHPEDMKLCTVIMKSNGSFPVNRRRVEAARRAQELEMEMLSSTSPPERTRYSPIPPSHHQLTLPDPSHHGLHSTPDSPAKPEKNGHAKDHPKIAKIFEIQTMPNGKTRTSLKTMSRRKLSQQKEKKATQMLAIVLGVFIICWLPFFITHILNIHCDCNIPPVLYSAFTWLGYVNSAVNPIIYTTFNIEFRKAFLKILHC
Outline: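 HEK293 cells stably expressing human DRD2, pre-treated with PDE inhibitor Ro20-1724 (0.1 mM final) and compound 10 min at room temperature, then stimulated with NKH477 (200nM […]) for 30 min. cAMP read by HTRF (665/620 nm).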

[16] = biological target: D(2) dopamine receptor (Homo sapiens) (UniProt P14416); experiment: Dopamine D2 receptor (DRD2) small molecule antagonists, cell-based qHTS assay (AID 1963595; active means well fitted inhibition curve with a large enough effect in the signal ratio in the repeat runs, with a control signal flat; the % refers to the signal ratio; further: potency means the concentration at half of the fitted maximal effect)
Outline: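 Cells were plated and grown for 24 h at 37 °C. Ro20-1724 (0.1 mM final) went in first, then compound for 10 min. NKH477 (200 nM) with quinpirole (12 nM) followed for 30 min at RT, then HTRF detection reagents for 1 h.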

[17] = biological target: Gonadotropin-releasing hormone receptor (Homo sapiens) (UniProt P30968); experiment: Human gonadotropin-releasing hormone receptor (GnRHR) small molecule agonists, calcium flux assay in GnRHR-HEK293 cells (AID 1920063); further: nearly all actives have a fitted effect of over 35% in size
Chain of Gonadotropin-releasing hormone receptor (Homo sapiens) (P30968 whole entry, looked up): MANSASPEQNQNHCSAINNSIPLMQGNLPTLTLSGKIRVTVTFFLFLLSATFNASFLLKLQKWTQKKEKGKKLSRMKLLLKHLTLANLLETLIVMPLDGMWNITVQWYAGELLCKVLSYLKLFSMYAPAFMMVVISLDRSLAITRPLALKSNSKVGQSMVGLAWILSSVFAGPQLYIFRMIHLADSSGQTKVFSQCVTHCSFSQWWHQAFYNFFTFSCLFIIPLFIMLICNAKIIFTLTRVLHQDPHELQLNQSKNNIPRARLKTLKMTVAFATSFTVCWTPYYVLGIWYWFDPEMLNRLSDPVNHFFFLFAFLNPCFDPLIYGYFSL
Outline: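 Tox21-format agonist screen using human GnRHR-expressing HEK293 cells and a fluorescent calcium dye; kinetic 3-min fluorescence reading after compound addition, 15-point concentration series run in triplicate.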

[18] = p53 small molecule agonists, cell-based qHTS assay with rat liver microsomes (AID 1963578)
Outline: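 Quantitative HTS of the Tox21 10K library: p53RE-bla cells, rat liver microsomes plus NADPH at 0.5 mg/mL final each, 16 h at 37 C, beta-lactamase fluorescence detection.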

[19] = p53 small molecule agonists, cell-based qHTS assay: qHTS cell viability counter screen (AID 1963581); further: nearly all actives have a fitted effect of over 45% in size; further: potency means the concentration at half of the fitted maximal effect
Outline: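 Compounds are pinned onto HCT-116 p53RE-bla cells and left 16 h at 37 C. Following the reporter FRET read, ATP is quantified by CellTiter-Glo luminescence after 30 min at room temperature.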

[20] = biological target: Beta-2 adrenergic receptor (Homo sapiens) (UniProt P07550); experiment: Adrenergic beta2 receptor (ADRB2) small molecule agonists, cell-based qHTS assay (AID 1963593);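 further: CHO cells stably overexpressing human ADRB2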
Outline: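 CHO cells stably over-expressing ADRB2 were plated overnight at 37C, then dosed with compounds plus a stimulation mix containing 100uM IBMX and 25uM Ro-20-1724 for 0.5hr at room temperature. cAMP was measured by HTRF competition, 1hr.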

Structure (SMILES) | Potency [1] | Potency [2] | Potency [3] | Potency [4] | Potency [5] | Potency [6] | Potency [7] | Potency [8] | Potency [9] | Potency [10] | Potency [11] | Potency [12] | Potency [13] | Potency [14] | Potency [15] | Potency [16] | Potency [17] | Potency [18] | Potency [19] | Potency [20]
CCCCCCOC(C)=O | inactive | inactive | inactive | inactive | inactive | inactive | inactive | inactive | inactive | inactive | inactive | inactive | inactive | inactive | inactive | inactive |  |  |  | 
Cc1ccc(Cl)cc1 | inactive | inactive | inactive | inactive | inactive | inactive | inactive | inactive | inactive | inactive | inactive | inactive | inactive | inactive | inactive |  | inactive | inactive | inactive | inactive
Nc1nc2ncc(CNc3ccc(C(=O)N[C@@H](CCC(=O)O)C(=O)O)cc3)nc2c(=O)[nH]1 | inactive | inactive | inactive | inactive | inactive | inactive | inactive | inactive | inactive | inactive | inactive | inactive | inactive | inactive | inactive | inactive |  |  | inactive | 
O=C(O)c1cccc([N+](=O)[O-])c1 | inactive | inactive | inactive | inactive | inactive | inactive | inactive | inactive | inactive | inactive | inactive | inactive | inactive | inactive | inactive | inactive | inactive | inactive | inactive | inactive
CCCCOCCOCCSC#N | inactive | inactive | inactive |  | inactive | inactive | inactive | inactive |  | inactive | inactive | inactive | inactive | inactive | inactive | inactive |  | inactive | inactive | inactive
CCO[Si](CCC#N)(OCC)OCC | inactive | inactive | inactive |  |  | inactive |  | inactive | inactive | inactive | inactive | inactive | inactive | inactive |  | inactive |  |  | inactive | 
CCCCCCCCCC(=O)OC | inactive | inactive |  |  | inactive | inactive |  | inactive | inactive | inactive | inactive | inactive | inactive | inactive | inactive | inactive | inactive |  | inactive | 
CCCC[P+](CCCC)(CCCC)CCCC | inactive | inactive |  | inactive | inactive | inactive | inactive | inactive | inactive |  |  |  |  | inactive | inactive | inactive | inactive | inactive | inactive | inactive
C[C@]12C=CC(=O)C=C1CC[C@@H]1[C@@H]2[C@@H](O)C[C@@]2(C)[C@H]1CC[C@]2(O)C(=O)CO | inactive | inactive | inactive | inactive | inactive | inactive |  |  |  |  |  | inactive |  | inactive | inactive | inactive |  | inactive | inactive | inactive
CC/C(=C(\c1ccccc1)c1ccc(OCCN(C)C)cc1)c1ccccc1 | 24.3 µM (active) [middle of 5 runs] | inactive | inactive | inactive | inactive | 1.83 µM (active) and 28.8 µM (active) and inactive |  |  |  |  |  | inactive | inactive |  | inactive | 38.9 µM (active) and 61.1 µM (active) | inactive | inactive | inactive and 51.3 µM (active) | 
CCCCCCCC=O | inactive | inactive | inactive | inactive | inactive | inactive |  | inactive |  | inactive | inactive | inactive | inactive | inactive | inactive | inactive | inactive | inactive | inactive | inactive
CNNCc1ccc(C(=O)NC(C)C)cc1 | inactive | inactive | inactive | inactive | inactive |  | inactive |  |  |  |  | inactive |  | inactive |  | inactive | inactive | inactive | inactive | inactive
O=C1NS(=O)(=O)c2ccccc21 | inactive |  | inactive |  | inactive | inactive |  | inactive | inactive | inactive |  | inactive | inactive | inactive | inactive | inactive | inactive |  | inactive | inactive
O=C(Nc1ccccc1SSc1ccccc1NC(=O)c1ccccc1)c1ccccc1 | 6.14 µM (active) and 6.11 µM (active) | inactive |  | inactive | inactive | inactive | inactive | inactive | inactive | inactive | inactive |  |  | inactive | inactive | inactive | inactive |  | inactive | inactive
Nc1ccc(S(N)(=O)=O)cc1 | inactive | inactive | inactive |  |  |  |  |  |  |  |  | inactive | inactive | inactive | inactive | inactive | inactive |  | inactive | inactive
CC(=O)CC(=O)N(C)C | inactive | inactive | inactive | inactive | inactive | inactive | inactive | inactive | inactive | inactive | inactive | inactive | inactive | inactive | inactive | inactive |  | inactive | inactive | inactive
CCCCC/C=C\C/C=C\CCCCCCCC(=O)OC | inactive | inactive | inactive | inactive |  |  | inactive | inactive | inactive | inactive | inactive | inactive | inactive | inactive | inactive | inactive | inactive | inactive | inactive | inactive
